This note sets out measurements from PubChem BioAssay AID1508600 (Functional Genomics Laboratory (NCATS/FGL), 2020).

Hit rate of the full screen: of about 53,000 sequences, about 3,700 (7%) were called active. The entries come from a sample that favours actives as a whole. Values without a mark were called inactive.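 How the source made its calls: active means gene knockdowns whose robust z-score for IL-1 alpha signal is at least 2 or at most -2, so actives lie on both sides; inactive means the rest.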

The nature of the assay: Components of the Cytosolic LPS Sensing Pathway: Gene Identification via Genome-wide siRNA Screen.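 Further: robust z of the log signal after scaling to non-targeting control siRNA wells of the plate.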 The note with it: RAW264.7 macrophages, IL-1a HTRF, actives lie on both sides, screened at 100 nM (by protocol), cells primed 5 h with Pam3CSK4 first. An outline of the steps: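 Read-out: IL-1a HTRF on supernatant, divided by plate negative-control median ×100, log-transformed and converted to robust z-score. Cells were RAW264.7 given 100 nM siRNA, Pam3CSK4-primed 5 hours, then LipidA-transfected 24 hour.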
As for GCUACACCGUAACAUGCUATT against Zer1, the z-score is 2.19 (active).
With CCCAGCACUUUUUCGCUCUTT against Olfr458 the figure was 0.959; with GGUUGUUUGACCAACAGCUTT against Inpp5d, -1.51.
As for GGAUCUUCUCUGCCUAUAUTT against Arpc1b, the z-score is -1.42.
With “GGUUUGAACUUCAGCAACUTT against Adam15” the figure was -2.17 (active).
GCAUGUUCGCACGUGUCAATT against 5330439B14Rik: the z-score was -1.05.
Consider GGUACUAAAUAAAAGACCGTT against Dsc2, for which the z-score was 1.15.
With GGGUUGUAUGGCUCAAAUATT against Olfr728, the z-score is 0.734.
In the case of AACCAUGAUGCUUACGUUUTT against S100a10 it was 0.285; in that of GGAAAGUUAAUGCACAUUUTT against Hmg20a, -1.68.
With GGCAUCAAGCACAAGAAAATT against Sys1, the z-score is -1.16.
Take GGAGAAGACACAGAGAACCTT against Pkd2l1: the z-score is 0.645.
CCAUUCCCGCAUCCAUGUGTT against Zfp672: the z-score is -2.23 (active).
In the case of CCUAUAACUCCAAGGAUACTT against Lexm, the z-score was 0.628.
Regarding CCAUGGCCAAGAACUAGUUTT against Hp, the z-score is 1.26.
Regarding GGACGACGACUUUUUAAAATT against Pnmal1, the z-score is 2.18 (active).
For GCGAGUUUAAUGUUUAUGCTT against Pdgfra, the z-score was -1.29.
With CCCAGGUGAUUCUGAUAUUTT against Rpl30, the z-score was 0.534.
As for GGAGGUGUGGCAUCUGGAUTT against Gsn, the z-score was 1.19.
For GCUGAUGUGAAUGGCUCACTT against Gmeb2, the z-score was -1.02.
For GGAAGAGGUUAGCAAGCAUTT against Iws1, the z-score is 2.27 (active).
For the sequence GGCACCAUCUAUUAUUUUCTT against Psmc3, the z-score is -2.45 (active).
With GGUGGAACCCAAUGACACCTT against Cers5 the figure was 1.21; with GGAAGACUUGGCUACACAATT against Rab40c, -1.04.
With CCCAAAUUGAUCCUAGCCUTT against Prkar1b the figure was 0.307; with GGUGCUUCCAGAAUCUUUATT against Epha5, 0.517; with GGAUUUUGUUCUUACAGUUTT against Nfia, 2.8 (active).
GCUACUUGCUCAUACAAAGTT against Rag2: the z-score was 0.65.
With CACGCAGAUGAUUAAGUUGTT against Olfr1000 the figure was 1.25; with GAAUGCUCUGAGACUUUUATT against Cd300c2, -2.48 (active); with GGCCAUCAUUGUCACCGUGTT against Adra2a, 0.955.
In the case of GGAGCCUCAGGUCCAAAUGTT against Fancd2os it was 1.89; in that of GCCAGGAGUCCUUUAGGAATT against Tmem159, -0.184; in that of GGCCAGAACUGUUCCAAUUTT against Cilp, 1.15.
On to GCCAAUGAGAGUAGGAAAGTT against Elovl3, for which the z-score is 1.43.
For the sequence GGACAAAGGGAUAAUGCUGTT against Aldoc, the z-score is 0.735.
With GGUUAGUAGUCUUCUUAUCTT against Olfr1173 the figure was 0.291; with GGACUACAGUCAUUAUUCATT against Sycp2, 3.25 (active); with GGAGGUAGAAAAGACAAAATT against Jrk, 1.96.
In the case of GCAUGUAGCCUGGCCUUCUTT against Zfp458 it was -0.591.
As for GGUGACUGGUAAAUGCCAGTT against Olfr1502, the z-score was -0.428.
In the case of GGACUUGUCCGCUCAUUGGTT against Usp54, the z-score is -1.13.
Consider CCUUCUAGAUGUCUUAAGATT against Zfp41, for which the z-score was -0.244.
In the case of “GGAGUAGUAGCUGAAUUUGTT against Abcc3” it was 0.317; in that of GGACUUUUACCAGUUCUCCTT against Ece2, -2.43 (active).
For the sequence GGUGUUCGAUGGACGUGAUTT against Bmp1, the z-score was -0.183.
GGGCAUCUUGUAUAUCUGGTT against Spata33: the z-score is 0.363.
Take GGACAGAAUUGAAAUGCCUTT against Ropn1l: the z-score is -2.08 (active).
Turning to GGAUAACCCUCAGAAGUCCTT against Was, the z-score was 0.664.
GGAUGUUUGGACCAAUCACTT against Iba57: the z-score was -0.962.
For CGUUUUACCACCGUGUGCUTT against Gfra1, the z-score is -0.284.
Turning to GGAACGUACAGGAUAAUCUTT against Krt79, the z-score was 4.28 (active).
GGAUGUGAAACAUGCUUUUTT against Olfr1030: the z-score was 0.536.
With GCUUGCUAAGAUUGAGUAUTT against Cerkl the figure was -0.928; with GCAGAUGCUUCGGUGAAAATT against Defb15, 0.998; with “GGAGAAAUGUUGUUGUCUUTT against Kcng3”, -0.327.
With GGAGGAAUUUCAAAUACUATT against A530032D15Rik the figure was 0.853; with GGACAAGCAAGAAGGAAUUTT against Polr2j, -2.43 (active); with GGUGCAUUUUCUAGAAUCATT against Usp45, 0.933.
As to GGUGUUCAAAAUUCCUGCCTT against Mbl2, the z-score was 0.0864.
GCAGGCUACCUCUAAUCCATT against Slc23a3: the z-score is -0.241.
Consider CCAUCUUGACACCCAAACUTT against Olfr170, for which the z-score is -3.09 (active).
For GGGACAAUUAGAAAGACAUTT against Mtif2, the z-score is 0.982.
With GCGAAUUCGUGAGAAGAGCTT against Ripk4 the figure was -0.884.
CGACGAGGAAUAACCUCUCTT against Myh6: the z-score is 2.05 (active).
In the case of UGGCCUGAUCAUGAACAGUTT against S100a7a it was 1.21; in that of GCAGGUUGCUAUGCAUAUGTT against 9930038B18Rik, 0.722.
Take GGUAGAACUUAUUGUGGACTT against Ly6f: the z-score is -0.692.
For GCGAAAGCAGGAUACUCCUTT against Mtmr11, the z-score is 1.01.
